Results on seven compounds are retold here after ChEMBL document CHEMBL1961873, “Compounds: GSK PKIS; Assays: Nanosyn kinase panel” (2012).

Molecules are shown by their SMILES.

For test [1], the target named is Rho-associated protein kinase 1 (Homo sapiens) (UniProt Q13464). As to conditions: at 1 µM.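 Also: reported values are mean percent inhibition of ROCK1.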
Test [2] addresses Rho-associated protein kinase 2 (Homo sapiens) (UniProt O75116). Particulars: at 0.1 µM.
Test [3] shares this target. As to conditions: at 1 µM.
Test [4] addresses Ribosomal protein S6 kinase alpha-1 (Homo sapiens) (UniProt Q15418). Particulars: at 0.1 µM.
For test [5] the target is unchanged. As to conditions: at 1 µM.
In test [6] the target is Ribosomal protein S6 kinase alpha-3 (Homo sapiens) (UniProt P51812). As to conditions: at 0.1 µM.
Chain of Ribosomal protein S6 kinase alpha-3 (Homo sapiens) (P51812 whole entry): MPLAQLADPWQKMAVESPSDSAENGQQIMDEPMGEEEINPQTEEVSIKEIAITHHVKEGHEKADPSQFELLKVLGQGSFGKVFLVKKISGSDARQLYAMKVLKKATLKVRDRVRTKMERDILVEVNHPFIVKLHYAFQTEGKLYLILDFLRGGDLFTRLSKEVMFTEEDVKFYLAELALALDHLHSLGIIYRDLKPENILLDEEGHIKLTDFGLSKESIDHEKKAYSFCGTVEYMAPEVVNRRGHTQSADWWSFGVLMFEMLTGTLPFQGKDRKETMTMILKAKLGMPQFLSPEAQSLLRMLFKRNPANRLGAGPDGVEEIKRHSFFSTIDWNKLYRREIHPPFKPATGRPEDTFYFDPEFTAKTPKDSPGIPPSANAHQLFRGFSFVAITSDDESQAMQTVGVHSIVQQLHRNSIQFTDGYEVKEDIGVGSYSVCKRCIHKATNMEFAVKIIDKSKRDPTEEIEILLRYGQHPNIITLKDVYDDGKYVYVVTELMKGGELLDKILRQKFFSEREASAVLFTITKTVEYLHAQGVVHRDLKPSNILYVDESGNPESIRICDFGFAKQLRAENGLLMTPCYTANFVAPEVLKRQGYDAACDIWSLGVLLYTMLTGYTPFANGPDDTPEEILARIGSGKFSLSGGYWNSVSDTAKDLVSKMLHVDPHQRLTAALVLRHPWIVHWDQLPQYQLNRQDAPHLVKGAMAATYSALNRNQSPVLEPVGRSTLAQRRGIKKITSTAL
Test [7] has the same target. As to conditions: at 1 µM.
Test [8] concerns the target Ribosomal protein S6 kinase alpha-2 (Homo sapiens) (UniProt Q15349). As to conditions: at 0.1 µM.
For test [9] the target is unchanged. Particulars: at 1 µM.
For test [10], the target named is Ribosomal protein S6 kinase alpha-6 (Homo sapiens) (UniProt Q9UK32). As to conditions: at 0.1 µM.
Chain of Ribosomal protein S6 kinase alpha-6 (Homo sapiens) (Q9UK32 whole entry): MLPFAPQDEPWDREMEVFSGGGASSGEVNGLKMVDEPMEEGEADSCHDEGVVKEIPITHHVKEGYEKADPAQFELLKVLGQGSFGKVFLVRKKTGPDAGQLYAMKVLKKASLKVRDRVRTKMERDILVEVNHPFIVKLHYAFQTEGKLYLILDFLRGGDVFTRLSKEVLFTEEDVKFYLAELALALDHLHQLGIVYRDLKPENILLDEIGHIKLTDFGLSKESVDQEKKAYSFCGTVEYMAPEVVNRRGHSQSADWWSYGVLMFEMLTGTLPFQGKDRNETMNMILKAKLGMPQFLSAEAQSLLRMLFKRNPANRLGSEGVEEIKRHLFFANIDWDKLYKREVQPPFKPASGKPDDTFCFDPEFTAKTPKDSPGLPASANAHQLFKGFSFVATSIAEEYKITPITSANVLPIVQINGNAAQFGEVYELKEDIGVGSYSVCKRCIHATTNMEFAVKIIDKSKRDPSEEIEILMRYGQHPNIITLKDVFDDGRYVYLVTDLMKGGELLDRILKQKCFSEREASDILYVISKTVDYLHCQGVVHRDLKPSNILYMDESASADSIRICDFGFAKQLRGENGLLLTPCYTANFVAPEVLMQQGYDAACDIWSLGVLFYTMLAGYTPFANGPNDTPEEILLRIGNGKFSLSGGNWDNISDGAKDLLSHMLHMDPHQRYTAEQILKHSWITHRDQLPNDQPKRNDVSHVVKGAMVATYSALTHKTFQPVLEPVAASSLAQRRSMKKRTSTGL
For test [11] the target is unchanged. Particulars: at 1 µM.
Test [12] has as its target T1, Serine/threonine-protein kinase Sgk1 (Homo sapiens) (UniProt O00141).
T1 sequence (whole entry): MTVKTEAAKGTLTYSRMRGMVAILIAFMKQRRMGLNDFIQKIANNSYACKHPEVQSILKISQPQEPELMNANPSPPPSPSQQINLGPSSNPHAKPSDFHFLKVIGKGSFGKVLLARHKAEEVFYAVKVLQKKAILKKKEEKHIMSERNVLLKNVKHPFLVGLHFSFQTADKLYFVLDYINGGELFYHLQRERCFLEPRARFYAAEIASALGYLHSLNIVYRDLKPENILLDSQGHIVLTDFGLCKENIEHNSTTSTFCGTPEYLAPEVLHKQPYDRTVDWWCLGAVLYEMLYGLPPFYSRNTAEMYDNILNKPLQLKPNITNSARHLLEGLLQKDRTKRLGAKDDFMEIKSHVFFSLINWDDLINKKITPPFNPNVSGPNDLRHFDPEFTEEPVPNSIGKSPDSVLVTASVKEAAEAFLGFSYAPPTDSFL
As to conditions: at 0.1 µM.

Test [13] addresses T1, Serine/threonine-protein kinase Sgk1 (Homo sapiens). Particulars: at 1 µM.
For test [14], the target named is T2, Serine/threonine-protein kinase Sgk2 (Homo sapiens) (UniProt Q9HBY8).
T2 sequence (whole entry): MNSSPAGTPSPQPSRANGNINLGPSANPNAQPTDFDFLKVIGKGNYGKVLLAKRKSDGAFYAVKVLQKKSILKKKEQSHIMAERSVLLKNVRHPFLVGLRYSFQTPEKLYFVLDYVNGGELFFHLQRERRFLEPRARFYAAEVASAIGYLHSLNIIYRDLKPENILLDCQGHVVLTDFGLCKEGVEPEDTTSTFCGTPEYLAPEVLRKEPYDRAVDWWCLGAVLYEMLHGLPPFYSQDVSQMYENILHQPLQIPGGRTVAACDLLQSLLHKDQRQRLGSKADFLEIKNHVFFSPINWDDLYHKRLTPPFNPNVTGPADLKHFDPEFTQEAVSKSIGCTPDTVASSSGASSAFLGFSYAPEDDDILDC
Particulars: at 0.1 µM.

Test [15] has as its target T2, Serine/threonine-protein kinase Sgk2 (Homo sapiens). As to conditions: at 1 µM.
The target in test [16] is T3, Serine/threonine-protein kinase Sgk3 (Homo sapiens) (UniProt Q96BR1).
T3 sequence (whole entry): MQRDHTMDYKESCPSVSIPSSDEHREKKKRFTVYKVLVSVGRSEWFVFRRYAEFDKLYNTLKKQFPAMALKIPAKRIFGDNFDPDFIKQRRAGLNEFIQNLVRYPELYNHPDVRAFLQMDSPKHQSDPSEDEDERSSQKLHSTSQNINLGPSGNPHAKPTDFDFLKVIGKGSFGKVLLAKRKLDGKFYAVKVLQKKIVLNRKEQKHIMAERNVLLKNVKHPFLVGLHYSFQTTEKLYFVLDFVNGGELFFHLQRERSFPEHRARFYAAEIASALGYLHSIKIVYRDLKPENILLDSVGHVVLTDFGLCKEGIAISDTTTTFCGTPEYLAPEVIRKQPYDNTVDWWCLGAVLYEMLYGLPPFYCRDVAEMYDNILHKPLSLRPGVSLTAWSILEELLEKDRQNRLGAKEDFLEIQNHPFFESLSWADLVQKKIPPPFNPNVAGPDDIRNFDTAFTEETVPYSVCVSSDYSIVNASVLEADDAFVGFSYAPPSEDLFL
As to conditions: at 0.1 µM.

Test [17] has as its target T3, Serine/threonine-protein kinase Sgk3 (Homo sapiens). As to conditions: at 1 µM.
The target of test [18] is 5'-AMP-activated protein kinase catalytic subunit alpha-1 (Homo sapiens) (UniProt Q13131). As to conditions: at 0.1 µM.
Chain of 5'-AMP-activated protein kinase catalytic subunit alpha-1 (Homo sapiens) (Q13131 whole entry, looked up): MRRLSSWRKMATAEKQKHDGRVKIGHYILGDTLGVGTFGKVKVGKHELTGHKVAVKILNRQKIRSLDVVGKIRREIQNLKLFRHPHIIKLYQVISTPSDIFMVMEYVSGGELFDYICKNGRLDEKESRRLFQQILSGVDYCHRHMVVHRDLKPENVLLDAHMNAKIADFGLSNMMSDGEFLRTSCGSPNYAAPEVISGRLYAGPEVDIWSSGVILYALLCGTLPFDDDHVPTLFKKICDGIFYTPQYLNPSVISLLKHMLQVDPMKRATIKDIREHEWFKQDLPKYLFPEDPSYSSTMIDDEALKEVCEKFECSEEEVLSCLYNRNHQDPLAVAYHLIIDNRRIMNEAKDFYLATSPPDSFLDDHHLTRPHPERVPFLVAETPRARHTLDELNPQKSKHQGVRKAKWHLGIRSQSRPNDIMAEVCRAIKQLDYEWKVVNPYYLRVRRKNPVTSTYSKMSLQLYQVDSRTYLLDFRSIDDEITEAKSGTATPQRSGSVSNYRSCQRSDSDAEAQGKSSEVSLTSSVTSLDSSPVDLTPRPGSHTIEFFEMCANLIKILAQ
Test [19] shares this target. Particulars: at 1 µM.
Test [20] has as its target 5'-AMP-activated protein kinase catalytic subunit alpha-2 (Homo sapiens) (UniProt P54646). As to conditions: at 0.1 µM.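 Also: mean inhibition measured on the AMPK complex of alpha2, beta1 and gamma1 subunits.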

Chain of Rho-associated protein kinase 2 (Homo sapiens) (O75116 whole entry, looked up): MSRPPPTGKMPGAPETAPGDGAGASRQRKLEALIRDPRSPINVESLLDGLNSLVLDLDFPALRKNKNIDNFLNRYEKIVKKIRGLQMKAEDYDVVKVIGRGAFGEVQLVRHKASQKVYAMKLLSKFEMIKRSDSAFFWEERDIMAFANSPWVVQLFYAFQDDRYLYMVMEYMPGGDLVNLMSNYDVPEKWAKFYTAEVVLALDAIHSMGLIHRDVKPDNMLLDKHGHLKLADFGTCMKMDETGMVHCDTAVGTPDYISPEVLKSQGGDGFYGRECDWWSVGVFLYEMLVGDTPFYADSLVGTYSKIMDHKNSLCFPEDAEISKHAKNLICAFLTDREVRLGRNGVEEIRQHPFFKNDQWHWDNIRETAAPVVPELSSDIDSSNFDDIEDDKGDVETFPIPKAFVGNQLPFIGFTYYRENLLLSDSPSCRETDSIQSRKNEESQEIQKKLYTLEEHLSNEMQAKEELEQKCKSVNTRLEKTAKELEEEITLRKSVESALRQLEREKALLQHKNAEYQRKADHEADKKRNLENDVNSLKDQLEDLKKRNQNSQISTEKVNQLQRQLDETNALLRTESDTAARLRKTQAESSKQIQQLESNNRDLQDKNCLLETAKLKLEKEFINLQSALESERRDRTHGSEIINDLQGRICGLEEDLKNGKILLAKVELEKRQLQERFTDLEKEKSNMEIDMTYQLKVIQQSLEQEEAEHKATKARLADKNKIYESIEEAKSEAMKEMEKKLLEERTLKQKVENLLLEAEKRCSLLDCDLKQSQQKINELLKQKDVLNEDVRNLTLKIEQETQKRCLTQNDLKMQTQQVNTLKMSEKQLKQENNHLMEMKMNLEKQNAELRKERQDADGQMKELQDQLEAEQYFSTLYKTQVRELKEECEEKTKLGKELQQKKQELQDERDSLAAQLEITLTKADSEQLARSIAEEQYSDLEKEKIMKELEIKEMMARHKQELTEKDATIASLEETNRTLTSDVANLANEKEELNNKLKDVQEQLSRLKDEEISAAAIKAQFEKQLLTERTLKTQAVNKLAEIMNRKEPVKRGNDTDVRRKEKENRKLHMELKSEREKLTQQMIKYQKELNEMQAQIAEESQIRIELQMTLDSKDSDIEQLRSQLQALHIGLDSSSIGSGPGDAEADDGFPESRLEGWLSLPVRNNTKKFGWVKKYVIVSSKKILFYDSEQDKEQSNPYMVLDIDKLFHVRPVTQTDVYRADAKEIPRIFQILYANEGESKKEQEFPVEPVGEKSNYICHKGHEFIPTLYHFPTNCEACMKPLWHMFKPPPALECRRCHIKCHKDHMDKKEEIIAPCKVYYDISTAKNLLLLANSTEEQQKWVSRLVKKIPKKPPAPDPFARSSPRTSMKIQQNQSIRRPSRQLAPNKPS
Chain of Ribosomal protein S6 kinase alpha-2 (Homo sapiens) (Q15349 whole entry): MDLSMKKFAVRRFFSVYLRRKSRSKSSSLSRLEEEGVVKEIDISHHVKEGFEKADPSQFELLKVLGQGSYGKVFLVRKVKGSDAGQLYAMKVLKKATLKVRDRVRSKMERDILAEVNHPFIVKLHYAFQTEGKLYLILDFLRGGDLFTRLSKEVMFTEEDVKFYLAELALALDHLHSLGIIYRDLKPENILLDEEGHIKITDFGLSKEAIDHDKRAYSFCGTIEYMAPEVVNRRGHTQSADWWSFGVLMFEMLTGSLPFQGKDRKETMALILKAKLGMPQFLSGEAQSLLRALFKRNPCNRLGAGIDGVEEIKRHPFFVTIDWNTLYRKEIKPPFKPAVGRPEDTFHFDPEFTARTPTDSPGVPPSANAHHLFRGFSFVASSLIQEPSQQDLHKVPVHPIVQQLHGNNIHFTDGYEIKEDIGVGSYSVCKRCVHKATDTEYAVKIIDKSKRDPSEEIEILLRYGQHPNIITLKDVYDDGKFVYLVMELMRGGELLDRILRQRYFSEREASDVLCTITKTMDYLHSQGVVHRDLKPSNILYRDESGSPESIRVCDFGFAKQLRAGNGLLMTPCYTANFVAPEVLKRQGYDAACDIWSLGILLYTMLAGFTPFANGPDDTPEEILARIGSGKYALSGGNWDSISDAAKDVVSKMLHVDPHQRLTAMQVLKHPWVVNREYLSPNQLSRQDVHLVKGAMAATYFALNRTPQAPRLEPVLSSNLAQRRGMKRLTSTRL
Chain of Ribosomal protein S6 kinase alpha-1 (Homo sapiens) (Q15418 whole entry): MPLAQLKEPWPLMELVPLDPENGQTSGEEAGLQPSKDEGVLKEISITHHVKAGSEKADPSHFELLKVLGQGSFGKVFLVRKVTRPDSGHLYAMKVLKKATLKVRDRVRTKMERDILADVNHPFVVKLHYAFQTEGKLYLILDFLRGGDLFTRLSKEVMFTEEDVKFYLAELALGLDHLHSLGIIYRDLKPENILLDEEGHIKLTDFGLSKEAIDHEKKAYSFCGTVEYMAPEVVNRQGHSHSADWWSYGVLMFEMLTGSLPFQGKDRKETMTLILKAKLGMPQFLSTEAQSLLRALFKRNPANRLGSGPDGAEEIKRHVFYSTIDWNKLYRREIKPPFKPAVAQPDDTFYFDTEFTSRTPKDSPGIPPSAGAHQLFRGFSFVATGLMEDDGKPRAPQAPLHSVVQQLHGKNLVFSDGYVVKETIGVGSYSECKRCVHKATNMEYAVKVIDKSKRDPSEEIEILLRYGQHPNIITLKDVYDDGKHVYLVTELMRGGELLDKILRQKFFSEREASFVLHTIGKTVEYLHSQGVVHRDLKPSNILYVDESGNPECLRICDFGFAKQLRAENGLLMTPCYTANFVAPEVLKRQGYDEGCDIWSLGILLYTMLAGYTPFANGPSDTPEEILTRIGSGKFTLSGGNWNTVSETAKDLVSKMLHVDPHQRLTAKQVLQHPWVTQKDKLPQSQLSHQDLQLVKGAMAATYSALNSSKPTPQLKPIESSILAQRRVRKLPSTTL

For `Cc1cc(-c2ccccn2)cc(C)c1/C=C/c1cncc(-c2nn[nH]n2)c1`, the inhibition (as a rule, the change of the read-out against control, counted positive when it falls) in test [1] was 2.97%; in test [2], 1.11%; in [3], 3.33%; in [4], -1.27%; in test [5], 1.85%; in test [6] it was -0.57%. The inhibition in [7] is 1.01%; in test [8], 0.4%; in test [9], 1.84%; in test [10], -1.04%; in [11], 1.31%; in test [12], 0.67%. Moreover, the inhibition was 1.66% in test [13]; 3.28% in test [14]; -0.92% in [15]; 4.48% in test [16]; 2.45% in test [17]; 0.33% in test [18]. The inhibition in [19] turned out to be 3.53%; in test [20], 6.43%.
Consider `CN(C)c1cc2c(Nc3ccc4c(cnn4Cc4ccccc4)c3)ncnc2cn1`, for which the inhibition was determined as 2.38% in test [1]; 2.57% in test [2]; 3.89% in test [3]; 0.98% in test [4]; 3.04% in [5]; 1.41% in test [6]. Further, the inhibition in test [7] came out at 2.13%; in test [8], 1.63%; in [9] it was 3.42%; in test [10], 0.97%; in test [11], 1.71%; in [12] it was 1.94%. Also, the inhibition in test [13] is 2.27%; in [14] it was 0.16%; in test [15] it was -0.04%; in test [16], 1.86%; in [17], 1.33%; in [18], 2.65%. In addition, the results for the inhibition in test [19] and in [20] were 3.27% and 1.84%, respectively.
On to `CCS(=O)(=O)c1ccc(OC)c(Nc2nccc(N(C)c3ccc4c(C)n[nH]c4c3)n2)c1`, for which the inhibition in test [1] was 2.51%; in test [2], 2.12%; in test [3], 4.04%; in test [4] it was -0.57%; in [5] it was 3.78%; in [6], -0.28%. Also, the inhibition in test [7] is 0.94%; in test [8], -0.47%; in [9] it was 1.56%; in test [10], -1.99%; in [11], -0.55%; in test [12] it was 2.43%. For the same compound, the inhibition amounted to 2.8% in test [13]; 4.15% in [14]; 2.6% in test [15]; 3.28% in test [16]; 1.75% in test [17]; 1.93% in [18]. In addition, the values for the inhibition in test [19] and in test [20] were 2.62% and 2.9%, respectively.
As to `Nc1nccc(-c2c(-c3ccc(F)cc3)ncn2CCCN2CCOCC2)n1`, the inhibition in test [1] is 3.31%; in [2] it was 4.99%; in test [3] it was 5.24%; in test [4], 2.16%; in test [5], 4.6%; in [6] it was 1.92%. Moreover, the inhibition stood at 2.6% in test [7]; 3.04% in [8]; 2.27% in [9]; 2.26% in test [10]; 3.56% in test [11]; 1.7% in [12]. The inhibition was 5.95% in test [13]; 0.32% in test [14]; 6.95% in test [15]; 3.43% in test [16]; 3.38% in test [17]; 3.37% in test [18]. Also, the inhibition in [19] was found to be 3.19%; in test [20], 3.33%.
In the case of `CCOc1nccc2c1nc(-c1nonc1N)n2CC`, the inhibition amounted to 10.8% in [1]; 4.9% in test [2]; 23.1% in test [3]; 5.34% in [4]; 30% in test [5]; 3.74% in test [6]. In addition, the inhibition in [7] is 17.1%; in test [8], 5.7%; in test [9], 27.9%; in test [10], 1.8%; in test [11] it was 4.02%; in [12], 4.63%. The inhibition turned out to be 8.95% in [13]; 4.13% in [14]; 12.7% in [15]; 6.9% in test [16]; 15.9% in [17]; 3.1% in test [18]. Besides, the inhibition in [19] was found to be 7.14%; in test [20], 2.19%.
`Cc1nc(-c2ccccc2)n2nc(NCCCN3CCOCC3)ncc12`: the inhibition came out at 0.26% in [1]; 2.1% in [2]; 0.91% in test [3]; 1.44% in test [4]; 5.36% in [5]; 2.6% in [6]. The inhibition amounted to 7.74% in test [7]; 3.24% in [8]; 7.6% in test [9]; 2.39% in test [10]; 12.8% in test [11]; 2.86% in test [12]. The inhibition in test [13] was found to be 2.79%; in test [14], 2.32%; in test [15], 0.65%; in [16] it was 0.22%; in test [17], 1.99%; in [18], 2.89%. For the same compound, the values for the inhibition in test [19] and in [20] were 6.04% and 3.08%, respectively.
Consider `Cc1ccc2c(c1)/C(=N/Nc1ccc(S(N)(=O)=O)cc1)C(=O)N2`, for which the inhibition in [1] was 2.75%; in test [2] it was -0.99%; in test [3], 2.52%; in test [4], 0.21%; in [5], 0.22%; in [6], 0.34%. Besides, the inhibition in [7] was 2.42%; in [8], 0.05%; in [9], 3.92%; in test [10], 1.62%; in [11], 2.46%; in test [12] it was 0.97%. Also, the inhibition in [13] is 1.07%; in [14], 1.13%; in [15], 0.76%; in test [16] it was -0.94%; in test [17] it was -1.14%; in test [18] it was 1.77%. For the same compound, the inhibition worked out at 6.53% in [19] and 0.59% in [20].
